# High-throughput results (PubChem BioAssay)
# Rows were chosen to be rich in hits. Some 11% of all compounds tested hit in one or more screens of this group.
# L3MBTL1 inh = L3MBTL1 (human) inhibition | Potency, µM (highest dose often 57.1 µM), hits mostly inhibitors | Q9Y468 | 0.66% of 230,000 active | AID 485360 | AlphaScreen L3MBTL1–H3K9me1 peptide binding; further: nearly all actives have a fitted effect of over 60% in size
# Target sequence (Q9Y468 whole entry, looked up): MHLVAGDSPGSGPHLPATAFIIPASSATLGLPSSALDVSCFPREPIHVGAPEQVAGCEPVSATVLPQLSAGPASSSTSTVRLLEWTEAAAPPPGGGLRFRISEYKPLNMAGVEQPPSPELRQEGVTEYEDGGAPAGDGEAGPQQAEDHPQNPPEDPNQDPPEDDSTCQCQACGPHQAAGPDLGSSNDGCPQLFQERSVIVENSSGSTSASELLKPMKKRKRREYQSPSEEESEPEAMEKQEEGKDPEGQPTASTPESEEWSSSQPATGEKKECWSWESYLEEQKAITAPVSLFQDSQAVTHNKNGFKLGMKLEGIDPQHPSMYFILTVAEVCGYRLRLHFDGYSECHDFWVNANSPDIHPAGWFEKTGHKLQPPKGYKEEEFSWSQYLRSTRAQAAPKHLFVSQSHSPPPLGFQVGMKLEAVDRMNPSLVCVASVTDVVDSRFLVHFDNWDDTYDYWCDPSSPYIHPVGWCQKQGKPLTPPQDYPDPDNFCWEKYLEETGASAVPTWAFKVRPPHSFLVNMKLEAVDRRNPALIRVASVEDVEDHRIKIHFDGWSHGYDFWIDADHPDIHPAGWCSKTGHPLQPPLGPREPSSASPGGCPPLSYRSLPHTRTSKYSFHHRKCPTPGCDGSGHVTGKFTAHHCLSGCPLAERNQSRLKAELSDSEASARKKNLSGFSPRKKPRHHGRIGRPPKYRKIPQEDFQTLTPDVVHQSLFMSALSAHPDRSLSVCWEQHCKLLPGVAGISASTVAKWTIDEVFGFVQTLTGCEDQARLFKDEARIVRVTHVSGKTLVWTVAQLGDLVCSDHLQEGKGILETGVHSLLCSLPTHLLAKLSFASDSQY
#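 First, the protein-peptide complex forms for 30 min at room temperature (L3MBTL1 50 nM, biotinylated H3K9me1 peptide 75 nM). Next, compounds are pin-transferred and incubated 30 min. Finally, AlphaScreen beads are added and read after 30 min.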
# HP1b binding inh = HP1-beta chromodomain-methylated histone interaction inhibition; P83916; AlphaScreen HP1-beta / biotin-H3K9me3 peptide binding; Potency, µM (highest dose often 114 µM), most hits filed as inhibitors; 0.56% of 390,000 active; AID 540317; further: nearly all actives have a fitted effect of over 70% in size
#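 AlphaScreen: HP1-beta (50 nM) preformed 30 min with biotin-H3(1-18)K9me3 peptide (50 nM) in PBS pH 7.4, 0.01% Tween-20. Compound added for 30 min at RT, then streptavidin donor/nickel chelate acceptor beads (10 ug/mL) for 30 min.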
# G9a inh = blocks human histone lysine methyltransferase G9a; G9a H3K9 monomethylation, AlphaScreen, 2 h; Potency, µM (series often up to 102 µM), usual class: inhibitors; 8.8% of 350,000 active; AID 504332; further: nearly all actives have a fitted effect of over 75% in size
#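 AlphaScreen detection with an anti-monomethyl H3K9 antibody quantified product after a 2 h room-temperature reaction containing 500 nM biotinylated H3K9 peptide, 20 µM SAM and 20 nM enzyme, which had been preincubated 15 min with compound.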
# BAZ2B inh = BAZ2B (human) inhibition | 4.4% of 360,000 active | Q9UIF8 | Potency, µM (doses to about 114 µM), hits mostly inhibitors | AlphaScreen BAZ2B-H3K14Ac peptide displacement; further: nearly all actives have a fitted effect of over 60% in size
#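 Compounds, titrated to a top concentration of 110 uM, were incubated 30 min at room temperature with preformed BAZ2B/acetyl-K14 H3 peptide complex (50 nM each). Proximity signal was measured by AlphaScreen after 20 min with beads.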
# JMJD2A Tudor inh = blocks the human JMJD2A Tudor domain | AlphaScreen JMJD2A-Tudor / H3K4me3 peptide binding | Potency, µM (doses to about 114 µM), most hits filed as inhibitors | 4.4% of 390,000 active; further: nearly all actives have a fitted effect of over 50% in size
# Numbers stand for hits; 0 = inactive; ? = inconclusive; - = no result shown; ! = not active in a repeat; [ ] = dose if it differs, or a comment. The call rests on the fitted dose curve; in most records, active means well fitted inhibition curve with a large enough effect; inconclusive means small, poorly fitted or top-dose-only effect; inactive means no such curve, though single readings can be large or run the other way.
SMILES,L3MBTL1 inh,HP1b binding inh,G9a inh,BAZ2B inh,JMJD2A Tudor inh
O=C(COc1ccc(F)cc1)OCc1cc(=O)n2nc(C3CCCCC3)sc2n1,-,0,0,0,0
Clc1ccccc1N1CCN(Cc2ccco2)CC1,0,0,-,0,0
CCN(CC)c1ccc(NC(=O)COC(=O)COc2ccccc2[N+](=O)[O-])cc1,0,0,7.1µM,45µM,32µM
COC(=O)c1cc(NS(=O)(=O)c2ccc(Cl)c(N3C(=O)c4ccc(C(=O)O)cc4C3=O)c2)cc(C(=O)OC)c1,-,0,0,0.79µM,0
CCOC(=O)c1ccc(N=c2ssnc2Cl)cc1,-,7.9µM,1.8µM,28µM,14µM
COc1ccc(C(=O)NCCc2ccc(Cl)cc2)cc1S(=O)(=O)N1CCCCC1C (stereo unspecified),0,0,0,0,0
Cc1ccc(/C=C2/C(=O)ON=C2c2ccccc2)o1,0,?,13µM,28µM,79µM
Cc1n[nH]c(=O)nc1N/N=C/c1ccc(O)c([N+](=O)[O-])c1,0,0,0,0,0
CCOC(=O)C1=C(C)NC(=O)NC1c1c(O)ccc2ccccc12 (stereo unspecified),-,0,0,0,0
CCOCCCNCC(=O)NC1(C)C2CCC(C2)C1(C)C (stereo unspecified),-,0,?,56.2µM,6.31µM
C=CCN(C(C(=O)OC)C(C)C)S(=O)(=O)C=C (stereo unspecified),-,0,-,-,0
CCNc1ncc2nc(-c3cn(C)c4ccccc34)c(=O)n(Cc3ccc(F)cc3)c2n1,-,-,0[0.501 µM],-,-
COC(=O)/C=C1/S/C(=N/NC(=O)c2ccccc2OC)NC1=O,-,0,7.9µM,0,0
CC(NCC(O)COc1ccc2ccccc2c1)c1ccccc1 (stereo unspecified),-,45µM,14µM,50µM,0.79µM
COC(=O)c1c(NC(=O)c2nc3nc(C)cc(C(F)F)n3n2)sc2c1CCC2,0,0,0,0,0
O=c1c2ccccc2ncn1Cc1ccc(Cl)c(Cl)c1,0,0,-,0,0
COc1ccc(-c2nn3c(C4CCCCC4)nnc3s2)cc1OC,0,?,10µM,0,0
CC1CCCC/C1=N\NS(=O)(=O)c1ccc(Br)cc1 (stereo unspecified),-,0,3.5µM,0,0
COc1cc(C(=O)NCCc2sc(-c3cccc(F)c3)nc2C)cc(OC)c1OC,-,0,0,0,0
COc1ccc(C(=O)C(/C=N/O)=N/Nc2ccc(F)cc2)cc1,?,0,17.8µM,?,0
CCn1ccnc1CN(C)C(=O)CC1C(=O)NCCN1Cc1c(F)cccc1Cl (stereo unspecified),0,0,?,0,0
Cc1sc(N)nc1-c1ccccc1,0,0,0,0,0
O=C(CCCCCNC(=S)Nc1ccccc1)C[N+](=O)[O-],0,0,45µM,0,0
Oc1cc2c(cc1CN1CCc3ccccc3C1)OCO2,-,0,20µM,0,?
O=C(NCCc1csc(-c2cccc(F)c2)n1)c1cccs1,-,0,0,0,0
SMILES,L3MBTL1 inh,HP1b binding inh,G9a inh,BAZ2B inh,JMJD2A Tudor inh
CCS(=O)(=O)n1nc(C(=O)N2CCOCC2)nc1N,0,0,?,?,89µM
c1cn(CCCNc2ncnc3sc4c(c23)CCC4)cn1,0,0,0,0,0
CCOc1ccc(S(=O)(=O)N2CCOCC2)cc1NC(=O)CN1C(=O)NC(CC)(c2ccccc2)C1=O (stereo unspecified),-,0,0,0,0
Cc1cc2nc(-c3cccc(NC(=O)c4cccc5ccccc45)c3)oc2cc1C,-,0,0,0,0
Cc1cc(NS(=O)(=O)c2ccccc2)c(C)c(Cl)c1O,0,?,28µM,0,?
COc1ccc(C(=O)NC2(C(F)(F)F)NC(=O)N(CCCc3ccccc3)C2=O)cc1OC (stereo unspecified),0,0,0,0,79µM
O=C(O)/C=C/C(=O)NNC(=O)c1ccccc1Br,0,0,0[0.0925 µM],?,0
Cc1ccc(C(=O)Nc2nc(-c3ccccn3)cs2)s1,?,0,0[2.33 µM],20µM,56.2µM
COc1cc(C(=S)N2CCOCC2)ccc1OC(=O)c1ccc(Br)cc1,0,0,0,0,0
O=C1c2ccccc2C(=O)C1c1ccc(Cl)cc1,-,0,45µM,?,0
CC(C)(C)/C(O)=C/c1nc2cc(Cl)ccc2oc1=O,0,0,45µM,0,?
COc1ccc(S(=O)(=O)c2c(O)c3ccc(C(=O)NCc4ccccc4)cc3[nH]c2=O)cc1,-,0,0,?,0
COc1cc(C(=O)NCc2ccc3c(c2)CCN3C(=O)c2ccncc2)cc(OC)c1OC,-,0,0,0,0
O=C(Nc1ccc(F)c(Cl)c1)Nc1c[nH]c(=O)[nH]c1=O,-,0,0,0,0
COc1ccc(C2=C/C(=C\c3cccc(OC(C)=O)c3)C(=O)O2)cc1,0,0,0,0,0
CCOC(=O)C1=C(N)OC2=C(C(=O)CC(C)(C)C2)C1c1ccco1 (stereo unspecified),0,0,22µM,0,56µM
Nc1nc(SCC(=O)N2CCN(c3ccc(F)cc3)CC2)n[nH]1,0,0,0,0,0
CCN1C(=O)S/C(=C/c2c(OCc3ccc(C(=O)O)cc3)ccc3ccccc23)C1=O,0,0,50µM,?,?
c1ccc2c(Nc3nc4c(s3)CCCC4)cccc2c1,0,?,0[0.0925 µM],50µM,0
Cc1cccc(C)c1NC(=O)CN(C)S(=O)(=O)c1ccc2c(c1)n(C)c(=O)c(=O)n2C,-,0,0,0,0
O=C(C1CCC1)N1CCN(S(=O)(=O)c2ccc(F)cc2)CC1,0,0,0[0.501 µM],79µM,0
COC(=O)N1CC=CC1(C)C(=O)NCc1cc(F)cc(C(F)(F)F)c1 (stereo unspecified),0,0,0,0,0
C=C(C)CSC1=C(C#N)C(c2ccccc2Cl)CC(=O)N1 (stereo unspecified),0,?,45µM,0,?
Cc1csc(NC(=O)CSc2ccc([N+](=O)[O-])cn2)n1,-,0,50µM,0,0
CNCCCC1c2ccccc2C=Cc2ccccc21,0,0,0,0,0
SMILES,L3MBTL1 inh,HP1b binding inh,G9a inh,BAZ2B inh,JMJD2A Tudor inh
Cc1nn(C)c2c1c(-c1ccccc1)cc(=O)n2CC(=O)NC(C)c1ccccc1 (stereo unspecified),-,39.8µM,0,50.1µM,50.1µM
Cc1ccc(C2C(C#N)=C(N)Oc3nc(-c4ccccc4)[nH]c32)o1 (stereo unspecified),0,0,50.1µM,0,0
Cn1c(Cc2ccccc2)nnc1SCC(=O)N1CCN(c2ccccc2)CC1,0,0,0[12.7 µM],0,0
O=C(C1CC(=O)N(c2ccc(F)cc2)C1)N1CCC(c2nc3ccccc3[nH]2)CC1 (stereo unspecified),0,0,0,0,0
CCOc1cc(CNc2ccc3c(c2)CCC3)ccc1O,-,0,8.91µM,0,79.4µM
Cc1cccc(C)c1OCC(=O)NCC1(N2CCOCC2)CCCCC1,-,0,0,0,0
